Experimental findings from PubChem BioAssay (Tox21) are described below.

“And” between values parts separate entries of the source, which are not always exact repeats. Equal entries are not always repeated. Inconclusive results are not listed. A call without a number means that no potency is given here. More than one record can exist for a structure, and the calls need not agree. The source made the active and inactive calls. Calls follow the shape of the dose curve; as a rule, active = well fitted cell-killing curve with a large enough effect in the repeat runs; inconclusive = weak or mixed curves, or effect the other way; inactive = flat fitted curve, though single readings scatter.
Potency is read from the fitted curve at half-maximal effect.

The nature of the assay: Nuclear factor erythroid 2-related factor 2/antioxidant responsive element (Nrf2/ARE) small molecule agonists: qHTS cell viability counter screen in human keratinocytes (AID 1919968). Also: nearly all actives have a fitted effect of over 55% in size. Conditions: KeratinoSens HaCaT ARE cells viability, CellTiter-Fluor, 24 h; series mostly up to 92.4 µM; activity change, negative = cytotoxicity: at the top concentration. From the text: U.S. Tox21 Program National Center for Advancing Translational Sciences [NCATS] Division of Preclinical Innovation [DPI] U.S. Environmental Protection Agency [EPA] National Institutes of Environmental Health Sciences [NIEHS] National Toxicology Program [NTP] U.S. Food and Drug Administration [FDA] Tox21 Assay Overview: Oxidative stress has been implicated in the pathogenesis of a variety of diseases ranging from cancer to neurodegeneration. The antioxidant response element (ARE) signaling pathway plays an important role in the amelioration of oxidative stress. The KeratinoSens (Givaudan, Switzerland) is an in vitro test method which quantifies luciferase induction as a measure of activation of Keap1-Nrf2-antioxidationt/electrophile response element (ARE) dependant pathway in HaCaT human keratinocytes stably transfected with a selectable plasmid. The KeratinoSens assay is a cell-based assay with a reporter cell line to detect potential skin sensitizers by their ability to induce the Nrf2/ARE-response. The activation of the report gene under culture conditions can be detected by ONE-Glo Luciferase Assay System (Promega, Madison, WI). This cell line has been used to screen the Tox21 10K compound library to identify agonists that induce oxidative stress. The cytotoxicity of the Tox21 compound library against the KS-ARE cell line was tested in parallel by measuring the cell viability using CellTiter- Fluor assay system (Promega, Madison, WI) in the same wells.
Tox21 Assay Protocol Summary: HaCaT derived cell line KeratinoSens were dispensed at 1,500 cells/5uL/well in 1536-well white wall/solid bottom plates using a Multidrop Combi (ThermoFisher Scientific, Waltham, MA) dispenser. After the assay plates were incubated at 37 C/5% CO2 for 5 h, 23 nL of compounds dissolved in DMSO, positive controls or DMSO only was transferred to the assay plate by a pintool workstation (Kalypsys, San Diego, CA). The plates were incubated at 37 C/5% CO2 for 23 h, followed by addition of 1uL/well of CellTiter-Fluor reagent into the assay plates using a Flying Reagent Dispenser (Aurora Discovery, San Diego, CA) for cell viability readout that measures cytotoxicity. After 1 h incubation at 37 C/5% CO2 the fluorescence intensity was measured using a ViewLux (PerkinElmer, Shelton, CT) plate reader.
For orientation: Quantitative high-throughput screening tests each substance at several concentrations.
For `CC(c1ccc(O)cc1)c1ccc(O)cc1`, the Potency entry is “inactive”. As for `c1nc[nH]n1`, the Potency result was “inactive”. For `N#CC(c1ccccc1)c1ccccc1`, the Potency entry was “inactive”.

For `CCCCCON=O`, the “activity change, negative = cytotoxicity” value was 5.1% (inactive). As for `Nc1ccc(Cc2ccc(N)cc2)cc1`, the Potency result was “inactive”. Consider `COC(=O)c1cncn1C(C)c1ccccc1` (stereo not given), for which the “activity change, negative = cytotoxicity” value is 2.63% [at 42.5 µM] (inactive). On to `O=[N+]([O-])O`, for which the Potency entry is “inactive”.

Turning to `C=C(C)C(=O)OCC(CC)CCCC` (stereo not given), the “activity change, negative = cytotoxicity” value is -0.92% (inactive). For the compound `CNCC(O)c1ccc(O)cc1` (stereo not given), the Potency entry was “inactive”.

Take `COC(=O)Nc1cccc(OC(=O)Nc2cccc(C)c2)c1`: the Potency entry was “inactive”.

As to `CC(Cl)(Cl)C(=O)O`, the Potency result was “inactive”. On the same count and under the same terms, then `CCCCCCCCCCCOC(=O)c1ccccc1C(=O)OCCCCCCCCCCC`, with “inactive”.

Take `CN(C)C(=S)SSC(=S)N(C)C`: the Potency was 95.5 nM (active) and 137 nM (active) and 119 nM (active). As to `N#CCNCC#N`, the “activity change, negative = cytotoxicity” value was -3.44% (inactive). Turning to `c1ccc(C2CO2)cc1` (stereo not given), the Potency result was “inactive”. Consider `N#Cc1cc([N+](=O)[O-])ccc1N`, for which the “activity change, negative = cytotoxicity” value was -14.3% (inactive).

With `Cn1c(N)nc2c3cccnc3ccc21`, the “activity change, negative = cytotoxicity” value was -11.7% (inactive). On the same count and under the same terms, then `CCOC(=O)CP(=O)(OCC)OCC`, with 0.907% (inactive). Consider `O=Cc1ccco1`, for which the Potency entry was “inactive”.

With `OC(O)C(Cl)(Cl)Cl`, the Potency result was “inactive”. Turning to `[N-]=[N+]=CC(=O)OC[C@H](N)C(=O)O`, the Potency entry was “inactive”. For `ClCCN1CCOCC1`, the “activity change, negative = cytotoxicity” value is 6.55% (inactive). Take `BrCCc1ccccc1`: the “activity change, negative = cytotoxicity” value is -0.197% (inactive). The same measure, in the same setting: then `O=C(Cl)C(Cl)Cl`, with 6.89% (inactive).

In the case of `CC(C)(O)C(=O)Nc1ccc([N+](=O)[O-])c(C(F)(F)F)c1`, the Potency result is “inactive”. The same measure, in the same setting: under `Nc1cc(Cl)cc(Cl)c1` stands “inactive”. For `CCBr`, the “activity change, negative = cytotoxicity” value was 1.94% (inactive). Turning to `Nc1ccc(Cl)c(Cl)c1`, the Potency result was “inactive”. The same measure, in the same setting: then `[Cl-].[Cl-].[Hg+2]`, with 7.66 µM (active) and 3.06 µM (active); and `CCC(C)c1cc([N+](=O)[O-])cc([N+](=O)[O-])c1O` (stereo not given), with “inactive and 17.2 µM (active)”; and `OCC1CO1` (stereo not given), with “inactive”. Same read-out and setting: under `O=C1C2(Cl)C3(Cl)C4(Cl)C(Cl)(Cl)C5(Cl)C3(Cl)C1(Cl)C5(Cl)C24Cl` (stereo not given) stands 19 µM (active) and 29.3 µM (active). Turning to `CCCN(CCC)c1c([N+](=O)[O-])cc(C(C)C)cc1[N+](=O)[O-]`, the “activity change, negative = cytotoxicity” value was 9.25% (inactive). As to `CCOP(=O)(OCC)SCCSCC`, the Potency entry is “inactive”. Still for that read-out and setting: under `Cc1cc(O)ccc1Cl` stands “inactive”. Turning to `CN(N=O)C(N)=O`, the “activity change, negative = cytotoxicity” value is -1.01% (inactive). In the case of `Cc1cc(Cl)ccc1N`, the Potency entry was “inactive”.

For the compound `Cc1ccc(-c2nc3ccc(C)cn3c2CC(=O)N(C)C)cc1`, the “activity change, negative = cytotoxicity” value is -1.7% [at 42.5 µM] (inactive). Consider `CN(CCO)CCO`, for which the “activity change, negative = cytotoxicity” value was 1.14% (inactive). Take `OCC(O)CO`: the Potency result was “inactive”.
